# Compounds with a hit are over-represented: about 28% of the library has one in this group of screens.
# CYP2C9 inh = blockers of cytochrome P450 2C9 activity – biochemical, luminescence, ADME assay, primary screen; P11712; CYP2C9 Supersomes, luciferin-H conversion; inhibition, % at 5 µM; 20% of 96,000 active; AID 777, 2007;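 active = blocking of liver enzyme CYP2C9 beyond about 50% at 5 µM, limit read from the data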
# CD11b adhes enh = enhancers of CD11b/CD18 adhesion to fibrinogen, primary screen, K562 cells, luminescence. 0.07% of 93,000 active. activation, % at 10 µM. ATPlite luminescence;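 active = 10 µM primary screen giving 50% or more activity, confirmed by 40% or more on retest at that dose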
# Target sequence (P05107 whole entry, looked up, other chains not shown): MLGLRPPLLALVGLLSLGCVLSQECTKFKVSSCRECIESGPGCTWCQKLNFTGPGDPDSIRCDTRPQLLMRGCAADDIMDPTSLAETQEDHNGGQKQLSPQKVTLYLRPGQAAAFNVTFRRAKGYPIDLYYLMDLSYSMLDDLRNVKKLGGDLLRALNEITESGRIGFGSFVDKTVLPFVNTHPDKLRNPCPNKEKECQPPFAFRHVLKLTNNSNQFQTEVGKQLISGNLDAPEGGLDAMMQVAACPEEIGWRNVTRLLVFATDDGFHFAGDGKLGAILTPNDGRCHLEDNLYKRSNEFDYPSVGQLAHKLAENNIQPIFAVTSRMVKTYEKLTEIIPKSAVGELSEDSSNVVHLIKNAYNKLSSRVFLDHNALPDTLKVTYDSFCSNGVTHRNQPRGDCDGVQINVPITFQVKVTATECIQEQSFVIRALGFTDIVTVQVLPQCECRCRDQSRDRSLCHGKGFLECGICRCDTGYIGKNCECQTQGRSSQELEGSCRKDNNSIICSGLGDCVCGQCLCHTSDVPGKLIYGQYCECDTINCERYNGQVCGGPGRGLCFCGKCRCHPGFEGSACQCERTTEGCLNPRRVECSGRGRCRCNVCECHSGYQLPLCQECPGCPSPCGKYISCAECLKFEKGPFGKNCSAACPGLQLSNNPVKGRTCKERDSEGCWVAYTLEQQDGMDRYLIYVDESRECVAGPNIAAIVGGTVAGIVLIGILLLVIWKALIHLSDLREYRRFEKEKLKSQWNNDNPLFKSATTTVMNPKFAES
# CYP2C19 activ = human CYP2C19 activators, primary screen, biochemical, luminescence; 96,000 tested, under 10 active; recombinant CYP2C19, luciferin-H EGE luminescence; active compounds read high; 0 = fully inhibited enzyme, 1 = untreated enzyme; AID 1025, 2008; Cytochrome P450 2C19 (Homo sapiens), P33261; activation factor at 5 µM;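 active = activation factor of at least 2 at 5 µM in the primary screen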;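 note: 0 = wells with 2.5 mM tranylcypromine and 1 = vehicle-only wells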
# CYP2C19 inhib = blockers of cytochrome P450 2C19 activity – biochemical, luminescence, ADME assay, primary screen. P33261. CYP2C19 Supersomes, luciferin-H EGE luminescence, 30 min. inhibition, % at 5 µM. 21% of 96,000 active. AID 778, 2007;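 active = CYP2C19 inhibition above a set limit at 5 µM in the primary screen, cut at about 50% in these data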;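 note: plate controls were negative control wells for no effect and 2.5 mM tranylcypromine positive control for full effect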
# CYP2C9 act = human CYP2C9 activators, primary screen, biochemical, luminescence. AID 1024, 2008. 1.4% of 96,000 active. recombinant CYP2C9, luciferin-H conversion; active compounds read high; factor 1 = untreated enzyme, 0 = blocked. Cytochrome P450 2C9 (Homo sapiens), P11712. activation factor at 5 µM;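 active = activation factor of 2 or more for CYP2C9 at a 5 µM dose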;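 note: 0 = sulfaphenazole-blocked wells and 1 = vehicle-only wells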
# CD11b adhes inh = inhibitors of CD11b/CD18 adhesion to fibrinogen, primary screen, K562 cells, luminescence | ATPlite luminescence; Mn2+ added to activate the integrin | Integrin beta-2 (Homo sapiens) + Integrin alpha-M (Homo sapiens), P05107+P11215 | inhibition, % at 10 µM | 0.54% of 93,000 active | AID 1497, 2009;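 active = primary inhibition of 50% or more at 10 µM, then 40% or more on retest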
# An asterisk follows results filed as active; . = no result shown.
SMILES,CYP2C9 inh,CD11b adhes enh,CYP2C19 activ,CYP2C19 inhib,CYP2C9 act,CD11b adhes inh
CCc1nnc(NC(=O)C2COc3ccccc3O2)s1 (stereo not drawn),56*,0,0.9,14,0.4,0
O=C(CSc1nc2ccccc2o1)NC(=O)NCc1ccccc1,30,.,0.7,28,0.7,.
COC(=O)C1=C(C)NC(=O)CC1c1ccc(F)c(Br)c1 (stereo not drawn),27,-1,0.5,51*,0.7,-2
Cc1ccc(C)c(S(=O)(=O)NC(C)C(=O)Nc2ccc(-c3nc4ccccc4s3)cc2)c1 (stereo not drawn),4,5,1,0,1,7
COC(=O)c1cc(C(=O)OC)n(Cc2ccc(F)cc2)n1,29,7,0.3,74*,0.7,-15
CC(=O)C1=C(C)Nc2cc(C(F)(F)F)ccc2S1,36,-3,0.4,60*,0.6,3
CCCN(CCC)S(=O)(=O)c1ccc2c(c1)CCCN2C(C)=O,-2,-4,1,2,1,-3
Cn1c(-c2ccc(F)cc2)cnc1SCC(=O)N1CCCCC1,-4,-2,0.4,62*,1,1
Cc1ccc(-c2nc(CS(=O)CC(=O)NCCCN3CC(C)CC(C)C3)c(C)o2)cc1 (stereo not drawn),7,7,0.9,5,0.9,-6
CCOC(=O)Nc1nnc(-c2ccc(OC)c(OC)c2)s1,-28,-2,1,-1,1.3,-14
COc1ccccc1CNC(=O)c1nn(-c2ccc(C)cc2)c(=O)c2c1c1ccccc1n2C,65*,53,0.8,21,0.3,-2
CCOc1ccc2ccccc2c1CNCCN1CCOCC1,7,2,0.7,31,0.9,-12
Cc1cc(Nc2ccccc2)nc(NCc2ccccc2)n1,.,-10,.,.,.,100
CCCCn1c(N)c(-c2nc3ccccc3s2)c2c([N+](=O)[O-])nn(CC)c(=O)c21,68*,0,1.1,-15,0.3,17
CC1CC(C)CN(c2ncc3c(n2)CC(c2ccccc2)CC3=O)C1 (stereo not drawn),90*,-8,0.3,74*,0.1,15
CCn1c(SCCC#N)nnc1-c1ccncc1,2,0,0.6,44,1,-8
Cc1cc(C)cc(NS(=O)(=O)c2ccc3[nH]c(=O)[nH]c3c2)c1,-38,1,0.9,14,1.4,-26
COC(=O)C1=C(C)NC(=O)CC1c1cc2c(cc1Br)OCO2 (stereo not drawn),71*,-1,0.2,82*,0.3,-5
CSc1ccc(N2C(=O)NC3(CCCCC3)C2=O)cc1,-8,7,0.3,70*,1.1,-11
C/C(=N\N=C(/N)SC1CC(=O)N(c2ccc(Cl)cc2)C1=O)c1cccs1 (stereo not drawn),-29,-2,0.9,14,1.3,-8
CCOC(=O)Cn1nnc(-c2ccc(SC)cc2)n1,-3,-3,0.5,46,1,6
CCN=c1sc2ccccc2n1CC(O)COc1ccccc1 (stereo not drawn),93*,-1,0,99*,0.1,-1
C=CCn1c(SCC(=O)N2CCN(C(=O)c3ccco3)CC2)nc2sc(CC)cc2c1=O,99*,-6,0.1,90*,0,-10
COc1ccc(OCc2nnc(SC(C)C(=O)Nc3nccs3)n2-c2ccccc2)cc1 (stereo not drawn),60*,0,0.5,50,0.4,-2
CCN(Cc1ccccc1)S(=O)(=O)c1cc(C(=O)NCC2CCCCC2)ccc1OC,.,-1,.,.,.,36
SMILES,CYP2C9 inh,CD11b adhes enh,CYP2C19 activ,CYP2C19 inhib,CYP2C9 act,CD11b adhes inh
CCc1ccc(-n2nc3ccc(NC(=O)c4ccc5c(c4)OCO5)cc3n2)cc1,13,1,0.9,6,0.9,-7
CCCn1nc(C(=O)NCc2ccccn2)c2ccccc2c1=O,45,0,0.8,15,0.5,-11
C=CCOC(=O)C1=C(C)Nc2nnnn2C1c1cccc(OC)c1OC (stereo not drawn),83*,-5,0.4,59*,0.2,-23
CS(=O)(=O)c1ccccc1-c1nc(-c2ccc(C(F)(F)F)cc2)no1,-208,.,1,5,3.1*,.
O=C(CSc1nc(-c2ccco2)cc(C(F)(F)F)n1)Nc1cccnc1,53*,0,0.7,26,0.5,-2
Cc1c(C)n(C)c2ccc(C(=O)Nc3cccc4ccccc34)cc12,-267,.,0.8,16,3.7*,.
CC(C)N(C(=O)COC(=O)c1cc(Cl)cc(Cl)c1N)C(C)C,66*,4,0.2,83*,0.3,-29
O=C(Nc1cccc(Cl)c1)N1CCCC1,-15,0,1,0,1.1,2
COc1ccc(-c2noc(COc3ccc4c(c3)OCO4)n2)cc1OC,9,-1,0.9,13,0.9,-24
COc1ccc(C)cc1S(=O)(=O)NCCC1=CCCCC1,35,0,0.6,36,0.7,1
O=C(Nc1ccccc1)N(C1=NCCCCS1)c1cccc2ccccc12,20,.,0.4,61*,0.8,.
Cc1cc(C)nc(-n2nc(C)cc2NC(=O)COC(=O)CCC(=O)c2cccs2)n1,50,-3,0.7,32,0.5,6
O=C(Cc1coc(-c2ccc(F)cc2)n1)Nc1ccccc1,61*,-3,0.1,86*,0.4,28
CC(=O)c1cccc(NC(=O)c2ccc(N(Cc3ccccc3)S(C)(=O)=O)cc2)c1,13,-3,0.9,6,0.9,9
CS(=O)(=O)NCCC1=CCCCC1,1,-3,0.9,6,1,3
Cc1cccc(N2CCN(C(=O)c3ccccc3NC(=O)C3CC=CCC3C(=O)O)CC2)c1 (stereo not drawn),27,2,0.9,10,0.7,-27
O=C(CSc1nc(-c2ccccc2)cc(C(F)(F)F)n1)N1CCOCC1,8,-2,1,3,0.9,22
COc1ccccc1CC(=O)N1CCN(c2cccc(C(F)(F)F)c2)CC1,-104,-1,0.3,72*,2*,-4
Cc1ccc(/C(CSc2nccn2-c2ncc(C(F)(F)F)cc2Cl)=N\O)cc1,52*,2,0.4,56*,0.5,12

# From PubChem
